# The list is not random: actives were taken first. Their share in the collection is about 4.9%.
# SKKanGAS inh: inhibitors of SKKanGAS S. pyogenes growth in kanamycin (SK-promoter or general growth effect) | BacTiter-Glo, 6 h | inhibition, % at 7.5 µM | actives 1.3% (n = 300,000);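 active means mean replicate score, as percent of positive control median, at least 50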;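 further: strain carries kanamycin resistance gene driven by streptokinase promoter and grows in 40 µg/ml kanamycin; loss of luminescence reflects streptokinase promoter inhibition or plain growth inhibition; 0% = median of DMSO wells and 100% = positive control at its reference dose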
# tim23-1 inh: tim23-1 yeast growth inhibition; S. cerevisiae tim23-1 growth, BacTiter-Glo luminescence, 24 h; inhibition, % at 20 µM; actives 1.3% (n = 330,000); AID 463212;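 active means growth inhibition of the mutant yeast at or above 50%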;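 further: temperature-sensitive mutant grown at 25 °C; plate controls were DMSO-treated mutant yeast for no effect and medium wells lacking yeast for full effect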
# NLRP3 yeast inh: inhibitors of NALP3 inflammasome in yeast; actives 0.39% (n = 330,000); Yeast reconstituted NLRP3/ASC/caspase-1, beta-gal luminescence, 24 h; inhibition, % at 10 µM; AID 2825;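 active means inhibition of 50% or more; inactive means inhibition below 50%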;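 further: plate controls were induced DMSO wells for no effect and uninduced yeast grown without galactose for full effect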
# NALP1 inh: inhibitors of NALP1 inflammasome in yeast | actives 0.61% (n = 280,000) | AID 2071 | S. cerevisiae NALP1/ASC/caspase-1 growth, X-gal OD620, 72 h | inhibition, % at 10 µM; in the data active means inhibition mostly above about 24%, no sharp cut-off; inactive means mostly below about 32%
# TIM10 inh: growth inhibitors of TIM10 yeast strain | actives 1.4% (n = 330,000) | inhibition, % at 10 µM | S. cerevisiae TIM10 strain growth, BacTiter-Glo luminescence, 24 h | AID 463195;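 active means inhibition of 40% or more at the single tested concentration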;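 further: wild-type TIM10 isogenic control strain grown at permissive 25 °C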
# tim10-1 inh: growth inhibitors of tim10-1 mutant yeast | S. cerevisiae tim10-1 ts strain growth, BacTiter-Glo, 24 h | inhibition, % at 20 µM | actives 2.2% (n = 330,000);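 active means inhibition of at least 40%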;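 further: mutant grown at 25 °C; 0% = DMSO wells with yeast and 100% = wells holding no yeast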
# tim10-1 confirm: confirmation of tim10-1 mutant yeast growth inhibitors; inhibition, % at 20 µM; shares compounds with tim10-1 inh; AID 463213; actives 56% (n = 7,400); S. cerevisiae tim10-1 ts strain growth, BacTiter-Glo, 24 h;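 active means inhibition of yeast growth at or above a set limit in either of two repeat tests at 20 µM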;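 further: tim10-1 mutant grown at permissive 25 °C to find synthetic lethal compounds; 0% = DMSO yeast wells and 100% = medium wells without yeast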
# tim10 confirm: confirmation of TIM10 yeast growth inhibitors. AID 463215. shares compounds with TIM10 inh. S. cerevisiae tim10 strain growth, BacTiter-Glo luminescence, 24 h. inhibition, % at 10 µM. actives 63% (n = 4,600);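 active means inhibition of yeast growth at or above a set limit in either of two replicates at 10 µM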;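 further: this counterscreen used the strain with wild-type TIM10; 0% = yeast with DMSO and 100% = medium wells lacking yeast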
# tim23-1 conf: tim23-1 yeast growth inhibition, confirmed | shares compounds with tim23-1 inh | S. cerevisiae tim23-1 growth, BacTiter-Glo luminescence, 24 h | inhibition, % at 20 µM | actives 83% (n = 4,400);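 active means inhibition above about 39% in either of two replicate wells at 20 µM, limit read from the data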;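 further: temperature-sensitive tim23-1 mutant grown at 25 °C; 0% = DMSO wells with yeast and 100% = medium wells without yeast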
# * = called active by the depositor; ? = inconclusive; · = not tested or not shown.
SMILES,SKKanGAS inh,tim23-1 inh,NLRP3 yeast inh,NALP1 inh,TIM10 inh,tim10-1 inh,tim10-1 confirm,tim10 confirm,tim23-1 conf
Cc1nc(N2CCN(c3ccccc3O)CC2)c2c(-c3ccccc3)csc2n1,?,51*,27,13,33,42*,32*,·,48*
NNc1nc(-c2ccccc2)cc(-c2ccccc2O)n1,28,55*,40,0,48*,44*,47*,42*,59*
COc1cc(OC)c(NC(=S)Nc2cc(Cl)cc(Cl)c2)cc1Cl,3,54*,4,33,41*,54*,53*,-9,58*
NC(=S)N/N=C1\c2ccccc2-c2c(C(=O)O)cccc21,2,19,27,9,14,-10,·,·,·
Cc1cc(C)c(C(N)=O)c(SCC(=O)c2cc(C)n(-c3cc(C)on3)c2C)n1,·,3,4,·,-5,15,·,·,·
COc1cc(/C=N/O)cc(Cl)c1OC,-1,-4,9,12,-11,7,·,·,·
Cn1c2ccccc2c2c(C(=O)N3CCN(c4ccccn4)CC3)cn(C3CCCC3)c(=O)c21,9,27,8,1,47*,40*,18,41*,·
CN(C(=O)CSc1nc(-c2cccs2)nc2ccccc12)C1CCS(=O)(=O)C1 (configuration not stated),·,4,15,·,-3,1,·,·,·
Cc1cccc(C(=O)Nc2ccc(S(=O)(=O)N3CCOCC3)cc2C)c1,-1,16,14,10,-5,10,·,·,·
COC(=O)/C(=C1/Oc2cc(C)oc(=O)c2S1)C(F)(F)F,-1,62*,46,-11,41*,57*,39*,41*,69*
Oc1ccccc1C1Nc2cccc3cccc(c23)N1,21,77*,32,3,46*,52*,52*,44*,74*
COC(=O)c1ccc(NN=Nc2ccc(C)cc2)cc1,4,18,-2,19,-13,24,·,·,·
O=C1c2ccccc2C(Nc2ccc3c(c2)OCCO3)N1Cc1ccccc1 (configuration not stated),-10,39,7,9,23,40,7,·,·
Cc1ccc(C(=O)Nc2ccccc2)cc1S(=O)(=O)N1CCN(C)CC1,-2,13,0,20,8,13,·,·,·
O=C(Nc1ccc(Br)c(C(F)(F)F)c1)c1ccc(C(F)(F)F)cc1,106*,81*,1,·,72*,45*,48*,81*,5
COc1ccc(N2CCN(C(=O)c3cn(C4CCCC4)c(=O)c4c3c3ccccc3n4C)CC2)cc1,19,-2,12,3,31,20,·,·,·
C=CCOn1c(=O)c(-c2cccs2)[n+]([O-])c2ccccc21,5,61*,-15,-4,41*,53*,21,33*,70*
FC(F)(F)c1cccc(Oc2nc(-c3ccccc3)nnc2C(F)(F)F)c1,4,55*,8,9,46*,54*,48*,38*,46*
Cc1ccc(/C(N)=N/OC(=O)CCC2CCCC2)cc1,2,72*,14,-5,63*,58*,46*,75*,55*
CCOC(=O)c1sc(-c2ccc(C(F)(F)F)cc2)nc1O,29,74*,1,32*,27,46*,17,·,32
O=C(NCc1ccccc1)c1cc2ccc(O)cc2oc1=O,11,7,8,3,11,2,·,·,·
FC(F)(F)c1nnc(-c2ccccc2)nc1Sc1ccc(Cl)cc1,27,62*,16,·,31,51*,49*,·,47*
CCOC(=O)[C@@H]1[C@H]2COc3ccc(Br)cc3[C@@H]2N2C(=O)N(c3ccccc3)C(=O)[C@@]12C,5,44,5,7,18,31,·,·,·
